# The whole screen tested about 5,500 compounds, of which about 2,000 (36%) were called active. Roughly 18% stayed inconclusive and do not appear here. Some of the results follow. A number with no mark means an inactive call. Cut-off read from the data, not from the text of the source: active = normalized growth mostly below about 0.91 (no sharp cut-off); inconclusive = no clear call, values can overlap the other calls; inactive = mostly above about 0.92.
# Assay: chemical genetic growth profiling, strain panel (AID 1159580);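 note: tested at 20 µM; growth read once vehicle control cultures reached saturation at 30 °C; 1 = growth at the plate median or of vehicle wells; lower values mean less growth of the strain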
# Conditions: growth OD
structure (smiles),measurement,setting,value
COc1ccc2c(c1)OC/C(=C\c1ccc(OC)c(O)c1)C2=O,normalized growth,"S. cerevisiae deletion strains, locus YJR066W, strain TOR1, active compounds read low",0.891
same,normalized growth,"S. cerevisiae deletion strains, locus YKL009W, strain mrt4, active compounds read low",0.843 (active)
same,normalized growth,"S. cerevisiae deletion strains, locus YKL068W, active compounds read low",0.948
same,normalized growth,"S. cerevisiae deletion strains, locus YKL085W, strain MDH1 (second series), active compounds read low",0.915 (active)
same,normalized growth,"S. cerevisiae deletion strains, locus YKL085W, strain MDH1, active compounds read low",0.915 (active)
same,normalized growth,"S. cerevisiae deletion strains, locus YKL160W, strain elf1, active compounds read low",0.831 (active)
same,normalized growth,"S. cerevisiae deletion strains, locus YKL190W, strain CNB1, active compounds read low",0.81 (active)
same,normalized growth,"S. cerevisiae deletion strains, locus YKR001C, strain vps1, active compounds read low",0.651 (active)
same,normalized growth,"S. cerevisiae deletion strains, locus YKR026C, strain gcn3, active compounds read low",0.946
same,normalized growth,"S. cerevisiae deletion strains, locus YKR091W, strain srl3, active compounds read low",0.962
same,normalized growth,"S. cerevisiae deletion strains, locus YLL001W, strain dnm1, active compounds read low",0.823 (active)
same,normalized growth,"S. cerevisiae deletion strains, locus YLL026W, active compounds read low",0.931
same,normalized growth,"S. cerevisiae deletion strains, locus YLL041C, strain sdh2, active compounds read low",0.955
same,normalized growth,"S. cerevisiae deletion strains, locus YLR027C, strain aat2, active compounds read low",0.84 (active)
same,normalized growth,"S. cerevisiae deletion strains, locus YLR039C, strain RIC1, active compounds read low",0.51 (active)
same,normalized growth,"S. cerevisiae deletion strains, locus YLR058C, strain SHM2, active compounds read low",0.774 (active)
same,normalized growth,"S. cerevisiae deletion strains, locus YLR102C, strain apc9, active compounds read low",0.824 (active)
same,normalized growth,"S. cerevisiae deletion strains, locus YLR113W, strain HOG1, active compounds read low",0.909
same,normalized growth,"S. cerevisiae deletion strains, locus YLR221C, strain rsa3, active compounds read low",0.841 (active)
same,normalized growth,"S. cerevisiae deletion strains, locus YLR258W, strain gsy2, active compounds read low",0.891 (active)
same,normalized growth,"S. cerevisiae deletion strains, locus YLR262C, strain YPT6 (second series), active compounds read low",0.719 (active)
same,normalized growth,"S. cerevisiae deletion strains, locus YLR262C, strain YPT6, active compounds read low",0.423 (active)
same,normalized growth,"S. cerevisiae deletion strains, locus YLR268W, strain sec22, active compounds read low",0.709 (active)
same,normalized growth,"S. cerevisiae deletion strains, locus YLR320W, strain mms22, active compounds read low",0.652 (active)
same,normalized growth,"S. cerevisiae deletion strains, locus YLR330W, strain CHS5, active compounds read low",0.467 (active)
same,normalized growth,"S. cerevisiae deletion strains, locus YLR342W, strain FKS1 (second series), active compounds read low",0.702 (active)
same,normalized growth,"S. cerevisiae deletion strains, locus YLR342W, strain FKS1, active compounds read low",0.885 (active)
same,normalized growth,"S. cerevisiae deletion strains, locus YLR357W, strain rsc2, active compounds read low",0.964
same,normalized growth,"S. cerevisiae deletion strains, locus YLR370C, strain arc18, active compounds read low",0.938
same,normalized growth,"S. cerevisiae deletion strains, locus YLR371W, strain rom2, active compounds read low",0.584 (active)
same,normalized growth,"S. cerevisiae deletion strains, locus YLR384C, strain iki3, active compounds read low",0.95
same,normalized growth,"S. cerevisiae deletion strains, locus YLR418C, strain cdc73, active compounds read low",0.322 (active)
same,normalized growth,"S. cerevisiae deletion strains, locus YML016C, strain PPZ1, active compounds read low",0.791 (active)
same,normalized growth,"S. cerevisiae deletion strains, locus YML032C, strain rad52, active compounds read low",0.787 (active)
same,normalized growth,"S. cerevisiae deletion strains, locus YML120C, strain ndi1, active compounds read low",0.858 (active)
same,normalized growth,"S. cerevisiae deletion strains, locus YML124C, strain tub3, active compounds read low",0.865 (active)
same,normalized growth,"S. cerevisiae deletion strains, locus YMR058W, strain fet3, active compounds read low",0.846 (active)
same,normalized growth,"S. cerevisiae deletion strains, locus YMR078C, strain ctf18, active compounds read low",0.458 (active)
same,normalized growth,"S. cerevisiae deletion strains, locus YMR125W, strain sto1, active compounds read low",0.863 (active)
same,normalized growth,"S. cerevisiae deletion strains, locus YMR129W, active compounds read low",0.946
same,normalized growth,"S. cerevisiae deletion strains, locus YMR205C, strain PFK2, active compounds read low",0.768 (active)
same,normalized growth,"S. cerevisiae deletion strains, locus YMR223W, strain ubp8, active compounds read low",0.761 (active)
same,normalized growth,"S. cerevisiae deletion strains, locus YMR231W, strain pep5, active compounds read low",0.977
same,normalized growth,"S. cerevisiae deletion strains, locus YMR307W, strain GAS1, active compounds read low",0.557 (active)
same,normalized growth,"S. cerevisiae deletion strains, locus YNL067W, strain RPL9B, active compounds read low",0.774 (active)
same,normalized growth,"S. cerevisiae deletion strains, locus YNL071W, strain lat1, active compounds read low",0.369 (active)
same,normalized growth,"S. cerevisiae deletion strains, locus YNL183C, strain NPR1, active compounds read low",0.924
same,normalized growth,"S. cerevisiae deletion strains, locus YNL209W, strain ssb2, active compounds read low",0.938
same,normalized growth,"S. cerevisiae deletion strains, locus YNL233W, strain BNI4, active compounds read low",0.448 (active)
same,normalized growth,"S. cerevisiae deletion strains, locus YNL248C, strain rpa49, active compounds read low",0.902
same,normalized growth,"S. cerevisiae deletion strains, locus YNL250W, strain rad50, active compounds read low",0.885 (active)
same,normalized growth,"S. cerevisiae deletion strains, locus YNL271C, strain bni1, active compounds read low",0.865 (active)
same,normalized growth,"S. cerevisiae deletion strains, locus YNL298W, strain CLA4, active compounds read low",0.895 (active)
same,normalized growth,"S. cerevisiae deletion strains, locus YNL307C, strain MCK1, active compounds read low",0.127 (active)
same,normalized growth,"S. cerevisiae deletion strains, locus YNL322C, strain KRE1 (second series), active compounds read low",0.95
same,normalized growth,"S. cerevisiae deletion strains, locus YNL322C, strain KRE1, active compounds read low",0.793 (active)
same,normalized growth,"S. cerevisiae deletion strains, locus YNR049C, strain mso1, active compounds read low",0.955
same,normalized growth,"S. cerevisiae deletion strains, locus YNR052C, strain pop2, active compounds read low",0.885 (active)
same,normalized growth,"S. cerevisiae deletion strains, locus YOL006C, strain TOP1, active compounds read low",0.563
same,normalized growth,"S. cerevisiae deletion strains, locus YOL012C, strain htz1",0.356
same,normalized growth,"S. cerevisiae deletion strains, locus YOL147C, strain pex11, active compounds read low",0.542 (active)
same,normalized growth,"S. cerevisiae deletion strains, locus YOR001W, strain rrp6, active compounds read low",0.848 (active)
same,normalized growth,"S. cerevisiae deletion strains, locus YOR061W, strain CKA2, active compounds read low",0.93
same,normalized growth,"S. cerevisiae deletion strains, locus YOR069W, strain VPS5, active compounds read low",0.807 (active)
same,normalized growth,"S. cerevisiae deletion strains, locus YOR070C, strain gyp1, active compounds read low",0.882 (active)
same,normalized growth,"S. cerevisiae deletion strains, locus YOR080W, strain dia2, active compounds read low",0.925
same,normalized growth,"S. cerevisiae deletion strains, locus YOR083W, strain WHI5, active compounds read low",0.869 (active)
same,normalized growth,"S. cerevisiae deletion strains, locus YOR106W, strain vam3, active compounds read low",0.847 (active)
same,normalized growth,"S. cerevisiae deletion strains, locus YOR136W, strain idh2, active compounds read low",0.796 (active)
same,normalized growth,"S. cerevisiae deletion strains, locus YOR144C, strain elg1, active compounds read low",0.766 (active)
same,normalized growth,"S. cerevisiae deletion strains, locus YOR184W, strain ser1, active compounds read low",0.472 (active)
same,normalized growth,"S. cerevisiae deletion strains, locus YOR231W, strain MKK1, active compounds read low",0.995
same,normalized growth,"S. cerevisiae deletion strains, locus YOR265W, strain rbl2, active compounds read low",0.941
same,normalized growth,"S. cerevisiae deletion strains, locus YOR270C, strain vph1, active compounds read low",0.661 (active)
same,normalized growth,"S. cerevisiae deletion strains, locus YOR290C, strain snf2, active compounds read low",0.789 (active)
same,normalized growth,"S. cerevisiae deletion strains, locus YOR316C, strain cot1, active compounds read low",0.882 (active)
same,normalized growth,"S. cerevisiae deletion strains, locus YPL051W, strain arl3, active compounds read low",0.836 (active)
same,normalized growth,"S. cerevisiae deletion strains, locus YPL055C, strain LGE1, active compounds read low",0.576 (active)
same,normalized growth,"S. cerevisiae deletion strains, locus YPL078C, strain atp4, active compounds read low",0.836 (active)
same,normalized growth,"S. cerevisiae deletion strains, locus YPL106C, strain sse1, active compounds read low",0.729 (active)
same,normalized growth,"S. cerevisiae deletion strains, locus YPL240C, strain hsp82, active compounds read low",0.929
same,normalized growth,"S. cerevisiae deletion strains, locus YPL241C, strain CIN2, active compounds read low",0.958
same,normalized growth,"S. cerevisiae deletion strains, locus YPL256C, strain CLN2, active compounds read low",0.958
same,normalized growth,"S. cerevisiae deletion strains, locus YPR119W, strain clb2, active compounds read low",0.859 (active)
same,normalized growth,"S. cerevisiae deletion strains, locus YPR141C, strain kar3, active compounds read low",0.924
same,normalized growth,"S. cerevisiae deletion strains, locus YPR163C, strain tif3, active compounds read low",0.351 (active)
same,normalized growth,"S. cerevisiae deletion strains, locus YPR167C, strain met16, active compounds read low",0.811 (active)
same,normalized growth,"S. cerevisiae deletion strains, strain wtn01, active compounds read low",0.711 (active)
same,normalized growth,"S. cerevisiae strains, strain wild type, active compounds read low",0.663 (active)

# Source: PubChem BioAssay AID1159580 (chemical genetic matrix, 2015)
